Data reported in PubChem BioAssay AID624138 (Broad Institute, 2012).
Out of some 17,000 compounds screened, about 35 (0.2%) were called active. This is one part of a sample in which actives are shown more often than they occur.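 The calls were made as follows: active = compounds whose four printed spots each show fluorescence over background unusually high for their array block, chance value under 7%; inactive = the rest.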

Molecular target: Signal transducer and activator of transcription 3 (Homo sapiens) (UniProt P40763)
Assay: small molecules binding His-tagged STAT3 – biochemical, small molecule microarray, single point, set 2, primary screen (AID 624138)
Settings: anti-His fluorescence

Signal transducer and activator of transcription 3 (Homo sapiens), sequence (P40763 whole entry, looked up): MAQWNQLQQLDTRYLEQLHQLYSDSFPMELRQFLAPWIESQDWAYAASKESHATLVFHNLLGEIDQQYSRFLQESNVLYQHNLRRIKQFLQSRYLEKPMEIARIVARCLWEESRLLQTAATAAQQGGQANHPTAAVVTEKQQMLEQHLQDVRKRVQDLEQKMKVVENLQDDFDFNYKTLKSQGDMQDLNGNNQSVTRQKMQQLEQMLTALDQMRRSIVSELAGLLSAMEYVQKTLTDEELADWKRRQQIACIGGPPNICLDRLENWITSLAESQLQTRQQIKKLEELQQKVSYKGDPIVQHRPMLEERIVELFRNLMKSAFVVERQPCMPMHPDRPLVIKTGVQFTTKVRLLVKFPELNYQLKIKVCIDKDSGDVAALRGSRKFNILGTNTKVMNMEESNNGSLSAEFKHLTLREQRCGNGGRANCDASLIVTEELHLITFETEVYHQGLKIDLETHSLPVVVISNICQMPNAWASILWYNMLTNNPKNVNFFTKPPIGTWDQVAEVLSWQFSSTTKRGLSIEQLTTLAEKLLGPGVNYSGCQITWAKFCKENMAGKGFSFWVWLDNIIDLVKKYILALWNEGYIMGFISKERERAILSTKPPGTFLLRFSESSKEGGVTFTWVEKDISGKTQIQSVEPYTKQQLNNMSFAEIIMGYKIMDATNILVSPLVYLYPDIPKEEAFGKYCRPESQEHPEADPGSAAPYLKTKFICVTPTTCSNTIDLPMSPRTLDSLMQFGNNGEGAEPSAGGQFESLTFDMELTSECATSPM

outcome, active:
O=C(NCc1ccccc1)C1=C[C@@H](C2CCCCC2)C[C@@H](OCc2ccc(CO)cc2)O1

outcome, inactive:
CC1(C)CC[C@]2(C(=O)O[C@@H]3O[C@H](CO)[C@@H](O)[C@H](O)[C@H]3O)CC[C@]3(C)C(=CCC4[C@@]5(C)CC[C@H](O[C@@H]6O[C@H](C(=O)O)[C@@H](O[C@@H]7OC[C@H](O)[C@H](O)[C@H]7O)[C@H](O)[C@H]6O)C(C)(C)C5CC[C@]43C)C2C1 (stereo partly specified)
C[C@@H]1CN([C@@H](C)CO)C(=O)c2cc(NS(C)(=O)=O)ccc2O[C@@H]1CN(C)C
O=C(CS(=O)(=O)c1ccccc1)Nc1ccc2c(c1)OCCO2
C[C@@H]1CN([C@H](C)CO)C(=O)c2cccc(NS(=O)(=O)c3cn(C)cn3)c2O[C@@H]1CN(C)Cc1ccc(C(F)(F)F)cc1
Cc1noc(C)c1NC(=O)Nc1ccc2c(c1)C(=O)N([C@@H](C)CO)C[C@@H](C)[C@H](CN(C)C)O2
CC(=O)c1c(C)n(CC(=O)O)c2ccccc12
O=C(O)CCC(=O)Nc1ccc(-c2nc3ccccc3o2)cc1
O=C(NC1CC1)C1=C[C@H](c2coc3ccccc3c2=O)C[C@H](OCCCCO)O1
COc1ccc(S(=O)(=O)N(C)C[C@@H]2Oc3c(NS(=O)(=O)c4ccccc4)cccc3C(=O)N([C@@H](C)CO)C[C@@H]2C)cc1
C[C@H]1CN([C@@H](C)CO)C(=O)Cc2cc(NC(=O)C3CC3)ccc2O[C@@H]1CN(C)S(=O)(=O)c1cccs1
Cc1sc2nc(SCC(=O)Nc3ccccc3C(F)(F)F)nc(N)c2c1C
CNC[C@@H]1Oc2c(NC(=O)C3CCOCC3)cccc2C(=O)N([C@@H](C)CO)C[C@H]1C
Cc1ccc(NC(=O)C(C)N(c2ccc(Cl)cc2)S(C)(=O)=O)c(C)c1 (stereo unspecified)
Cc1noc(C)c1NC(=O)N(C)C[C@@H]1Oc2ccc(NC(=O)Nc3ccc4c(c3)OCO4)cc2CC(=O)N([C@H](C)CO)C[C@H]1C
O=C(NCc1ccccc1)C1=C[C@H](C2CC2)C[C@H](OCc2ccc(CO)cc2)O1
N#Cc1cccc(CSc2nnc(CCCO)n2-c2ccccc2)c1
COc1ccc(CCN2C(=O)[C@@]3(Cc4ccccc42)c2ccccc2C(=O)N(Cc2ccccc2C(F)(F)F)[C@H]3c2ccc(CO)cc2)cc1
O=C1C[C@@](C(=O)NCC(F)(F)F)(c2ccc([N+](=O)[O-])cc2)[C@@H](c2ccc(CO)cc2I)N1C1CCCCC1
C[C@@H]1CN([C@H](C)CO)C(=O)CCCn2cc(nn2)CO[C@H]1CN(C)S(=O)(=O)c1ccc(Oc2ccccc2)nc1
Oc1cc(O)c2c(c1)OC(c1ccc(O)c(O)c1)C(O)C2 (stereo unspecified)
Cc1noc(C)c1NC(=O)Nc1ccc2c(c1)C(=O)N([C@@H](C)CO)C[C@H](C)[C@H](CN(C)Cc1ccc(C(=O)O)cc1)OCCCC[C@@H](C)O2
C[C@H](CO)N1C[C@H](C)[C@H](CN(C)Cc2ccncc2)Oc2ccc(N(C)C)cc2C1=O
C[C@H]1CN([C@@H](C)CO)C(=O)c2cc(NC(=O)Cn3cnnn3)ccc2O[C@@H]1CN(C)CC1CCCCC1
C[C@H]1CN([C@@H](C)CO)C(=O)Cc2cc(NC(=O)Nc3ccccc3)ccc2O[C@H]1CN(C)Cc1ccncc1
Cc1cc(O)c2c(c1)C(=O)OC2c1c(O)cccc1O (stereo unspecified)
CO[C@H]1O[C@H](CO)[C@@H](OC(=O)Nc2ccccc2-c2ccccc2)[C@H](OC(=O)Nc2ccccc2)[C@H]1OC(=O)Nc1ccccc1
CC(=O)n1cc([C@@H]2C=C(C(=O)N3CCN(Cc4ccc5c(c4)OCO5)CC3)O[C@H](OCc3ccc(CO)cc3)C2)c2ccccc21
Cc1noc(C)c1S(=O)(=O)Nc1ccc2c(c1)C(=O)N([C@@H](C)CO)C[C@@H](C)[C@H](CN(C)C(=O)NC(C)C)OCCCC[C@@H](C)O2
Cc1noc(C)c1NC(=O)Nc1ccc2c(c1)C(=O)N([C@@H](C)CO)C[C@H](C)[C@H](CN(C)S(=O)(=O)c1cn(C)cn1)OCCCC[C@@H](C)O2
C[C@@H]1CN([C@H](C)CO)C(=O)c2cccc(NS(=O)(=O)c3cccs3)c2O[C@@H]1CN(C)C(=O)Nc1cccc2ccccc12
CC(C)NC(=O)Nc1ccc2c(c1)C(=O)N([C@@H](C)CO)C[C@@H](C)[C@H](CN(C)S(=O)(=O)c1ccccc1)OCCCC[C@@H](C)O2
CC(=O)Nc1ccc(NC(=O)CC2C(=O)Nc3ccccc3N2C(C)=O)cc1 (stereo unspecified)
COc1ccc2c(c1)C(=O)CC(c1ccccc1)O2 (stereo unspecified)
Cc1ccc2[nH]c(C)c(CCNC(=O)Nc3ccc(Cl)cc3)c2c1
C[C@@H]1CN([C@H](C)CO)C(=O)c2cccc(NC(=O)C3CCOCC3)c2O[C@H]1CN(C)S(=O)(=O)c1ccc(Cl)cc1
COc1ccc(S(=O)(=O)Nc2ccc3c(c2)CC(=O)N([C@H](C)CO)C[C@H](C)[C@H](CN(C)CC2CC2)O3)cc1
Cc1noc(C)c1S(=O)(=O)N(C)C[C@H]1Oc2c(NC(=O)c3cnccn3)cccc2C(=O)N([C@H](C)CO)C[C@H]1C
C/C(=C/CC[C@@H](CO)[C@H]1CC[C@@]2(C)[C@@H]3CC[C@H]4C(C)(C)[C@@H](O[C@@H]5O[C@H](CO)[C@@H](O)[C@H](O)[C@H]5O)C[C@H](O)[C@@]45C[C@@]35CC[C@]12C)CO
O=C(C1=C[C@@H](c2ccccc2)C[C@@H](OCCCCO)O1)N1CCN(Cc2ccccc2)CC1
C=C1C[C@@H]2COC(=O)[C@]2(Cc2ccc3ccccc3c2)C1
O=C(OC1OC(CO)C(O)C(O)C1O)c1c(O)cc(O)cc1/C=C/c1ccccc1 (stereo unspecified)
COc1ccc(CN(C)C[C@@H]2Oc3ccc(NC(=O)Nc4ccc(OC)cc4)cc3CC(=O)N([C@H](C)CO)C[C@H]2C)cc1
C[C@@H]1CCCCO[C@H](CN(C)C(=O)CCCN(C)C)[C@H](C)CN([C@@H](C)CO)C(=O)c2cc(NS(=O)(=O)c3ccccc3)ccc2O1
C[C@@H]1CCCCO[C@@H](CN(C)C(=O)CCCN(C)C)[C@@H](C)CN([C@H](C)CO)C(=O)c2cc(NC(=O)CCCN(C)C)ccc2O1
CNC[C@H]1Oc2ccc(NC(=O)CCC(F)(F)F)cc2C(=O)N([C@@H](C)CO)C[C@H]1C
CCCCCc1ccc(/C=C/C(=O)Nc2ccccc2C(=O)O)cc1
CC(Sc1nc2ccccc2[nH]1)c1nc2ccccc2[nH]1 (stereo unspecified)
C[C@H]1CCCCO[C@H](CN(C)C)[C@@H](C)CN([C@@H](C)CO)C(=O)c2cc(NC(=O)CCCN(C)C)ccc2O1
COC(=O)CSc1nnc(-c2ccc(Cl)cc2)n1-c1ccc(Br)cc1
C[C@@H]1CN([C@H](C)CO)C(=O)Cc2cc(NC(=O)C3CC3)ccc2O[C@H]1CN(C)Cc1ccc(Cl)c(Cl)c1
COc1ccc(NC(=O)CN(C)S(=O)(=O)c2ccccc2)cc1OC
C#CCN1C(Cc2ccccc2)C(=O)O[C@H](C2CCCCC2)[C@@H]1/C=C/C1CC1 (stereo partly specified)
C[C@@H]1CN([C@H](C)CO)C(=O)Cc2cc(N(C)C)ccc2O[C@@H]1CN(C)Cc1ccccc1
C[C@H]1CN([C@@H](C)CO)C(=O)c2cccc(NC(=O)C3CCOCC3)c2O[C@@H]1CN(C)C
CC1(C)CC(=O)c2ccc(O)cc2O1
C[C@@H]1CN([C@@H](C)CO)C(=O)CCCn2cc(nn2)CO[C@H]1CN(C)C(=O)Nc1ccc(N2CCCCC2)cc1
Cc1noc(C)c1S(=O)(=O)N(C)C[C@H]1Oc2ccc(NC(=O)Cc3ccccc3)cc2CC(=O)N([C@@H](C)CO)C[C@H]1C
COc1ccccc1NC(=O)CNC(=O)c1ccc(C)cc1
CC(C)NC(=O)Nc1ccc2c(c1)C(=O)N([C@H](C)CO)C[C@H](C)[C@@H](CN(C)C)OCCCC[C@H](C)O2
CCn1c(SCC(=O)Nc2sc3c(c2C#N)CCCC3)nnc1-c1ccccc1O
